# About 2,100 (0.66%) of roughly 320,000 compounds were called active. About 53% were inconclusive and are not listed. Calls follow the shape of the dose curve; as a rule, active = well fitted inhibition curve with a large enough effect in the signal ratio, with a control signal flat (not every such curve was filed as active); inconclusive = small, poorly fitted or top-dose-only effect, or effect the other way, or a change in a side signal; inactive = flat fitted curve, though single readings scatter; the % refers to the signal ratio. The full list was thinned out, with actives kept by preference.
# Assay: qHTS Assay for Lipid Storage Modulators in Drosophila S3 Cells;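 as to cell number change: cells counted by Cell Tracker Red CMTPX staining in the red channel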; as to lipid storage change, negative = inhibition: % is scaled to controls: 0 for no effect and ±100 for the full control effect
# Conditions: BODIPY lipid droplet fluorescence, 18-24 h, cells fed with added oleic acid; cell number change: measured here: cell count max response; series mostly up to 46.1 µM; lipid storage change, negative = inhibition: at the top concentration
# From the text: NIH Molecular Libraries Probe Production Centers Network [MLPCN] NIH Chemical Genomics Center [NCGC] MLPCN Grant: 1 R03 MH085686-01 Assay Submitter (PI): Beller, Mathias; Max-Planck-Institut fur Biophysikalische Chemie NCGC Assay Overview: Storing lipids as a reservoir for energy or the anabolism of elementary metabolites is a common feature of probably all cells and is conserved from bacteria to humans. The universal cellular lipid storage organelle is the so-called lipid storage droplet (LD). Although ubiquitous, LDs share a simple structure composed of a hydrophobic core that harbors the storage lipids, which is shielded by a droplet-specific phospholipid monolayer to which proteins are attached. The current model of LD biogenesis involves an incorporation of the lipid core into the membrane leaflets of the endoplasmic reticulum (ER) followed by a subsequent budding-like maturation of a LD, which ultimately pinches off. Once released, LD volume can increase by localized lipogenesis or fusion of existing droplet. Storage lipids are re-mobilized enzymatically by lipase activity. Lipase regulation in the adipocyte is heavily studied and involves multiple components including catecholamine signaling, the LD-associated proteins Perilipin and comparative gene identification (CGI-58) and at least two lipases named hormone sensitive lipase (HSL) and adipocyte triglyceride lipase (ATGL). LD regulation outside of the adipocyte is poorly understood and only few components are known. However, there is an urgent need to learn more about ectopic fat depots as mislocalized storage of lipids, for example in the liver or muscle, is an eminent health problem associated with insulin resistance or the metabolic syndrome. We developed a laser-scanning cytometer assay to enable 1,536-well screening and combined the results of the small molecules screen with an RNAi database based on lipid storage.
# Triacsin C (Sigma-Aldrich T-4540), an inhibitor of long-chain fatty acyl CoA synthetase that blocks synthesis of triglycerides, was used as a positive control for lipid under-storage. A total of 23 nL of compound solution of different concentrations were transferred to the assay plates using a Kalypsys pin tool equipped with a 1,536-pin array containing 10-nL slotted pins (FP1S10, 0.457-mm diameter, 50.8 mm long; V&P Scientific). One microliter of oleic acid (400 uM) was added, and the plate was lidded with stainless steel rubber gasket lined lids containing pinholes. […] Fluorescence was detected by excitation of the fluorophores with a 488-nm laser on an Acumen Explorer (TTP Lab Tech). The total intensity in channel 2 (500-530 nm) reflected lipid droplet accumulation. Cells were detected using channel 3 (575-640 nm) with 5-um width and 100-um depth filters. The ratio of the number of objects in PMT channel 2 over the number of objects in PMT channel 3 was also calculated. Percent activity was computed relative to an internal control (100% inhibited lipid droplet deposition due to the presence of 20 uM Triacsin C), which was added to 32 wells/plate.
# Potency is read from the fitted curve at half-maximal effect.
Compound,"lipid storage change, negative = inhibition",cell number change [%],Potency,outcome
CC1=C(C#N)C(NC(=O)C2CCCCC2)(C(F)(F)F)C(=O)N1 (stereo unspecified),5.78% (inactive),14.5,,
COc1ccccc1CNC(=O)c1oc2ccc(S(=O)(=O)N3CCCC3)cc2c1C,-29.2% (inactive),,,
COCc1cc(C)nc(SCC[N+](C)(C)CC(=O)c2ccc(Br)cc2)c1C#N,0.0033% (inactive),,,
CCOc1ccc(C(C)=O)cc1COc1ccc(-c2nnco2)cc1,,,1.84 µM (active),
COc1cccc(NC(C)(C)c2nnnn2-c2c(C)cccc2C)c1,-0.863% (inactive),12.6,,
COc1ccc(CCNC(=O)Cn2cccc2C(=O)c2ccccc2)cc1OC,,-21.4,25.9 µM (active),
O=[N+]([O-])C1=CC=C2C(=NC3(CCCCC3)N2O)C1=NCCO,-7.19% (inactive),-8.38,,
c1ccc(-c2csc3ncnc(NCc4ccccn4)c23)cc1,-14.3% (inactive),-13.1,,
O=C(Nc1cccc(F)c1)c1cccc(S(=O)(=O)N2CCOCC2)c1,-3.69% (inactive),-12.5,,
COc1ccc(-n2ncc(C(=O)NC3CC3)c2C2CCN(C(=O)OC(C)(C)C)CC2)cc1,,-6.59,9.2 µM (active),
Cc1nc(Cc2ccc(OC(C)C)cc2)[nH]c(=O)c1CC(=O)O,17.8% (inactive),12.4,,
CCOC(=O)C1=C(Nc2ccccc2)CC(C)(O)C(C(=O)OCC)C1c1ccc(Cl)cc1 (stereo unspecified),,12.7,1.16 µM (active),
O=C(NCCN1CCN(C(=O)c2cccc([N+](=O)[O-])c2)CC1)C(=O)NCc1ccc(Cl)cc1,,-18.5,6.51 µM (active),
CNC(=S)NNC(=O)c1ccc(=O)n(Cc2ccc(Cl)cc2Cl)c1,14.6% [at 9.22 µM] (inactive),-1.09,,
CCOC(=O)N1CCN(c2c(NC3CCN(Cc4ccccc4)CC3)c(=O)c2=O)CC1,3.89% (inactive),6.86,,
O=S(=O)(NC1CCCC1)c1ccc(S(=O)(=O)NC2CCCC2)cc1,,5.07,,inactive
O=C(NCc1ccccc1)c1ccc(Cl)nc1,3.79% (inactive),10,,
Cc1nc2ccc(NC(=S)NC(C)C)cc2nc1C,7.57% (inactive),-1.16,,
O=C(Nc1cccc(-n2cnnn2)c1)c1cccs1,,-3.63,,inactive
O=C(NC1CCN(C(=O)NCc2ccccc2)CC1)c1cccc(F)c1,,11.7,29.1 µM (active),

Compound,"lipid storage change, negative = inhibition",cell number change [%],Potency,outcome
C#CCNC(=O)C1=C[C@@H](c2coc3ccccc3c2=O)C[C@@H](OCCCCO)O1,,6.85,,inactive
CC(C)c1ccc(/C=C2\SC(=O)N(CC(=O)NC3CCS(=O)(=O)C3)C2=O)cc1 (stereo unspecified),,-27.6,2.59 µM (active),
O=C(CCCCCNC(=O)c1ccccc1)N/N=C/c1ccc(O)cc1O,-5.27% (inactive),1.3,,
CCC1(c2ccc(F)cc2)NC(=O)N(CC(=O)N2CCOCC2)C1=O (stereo unspecified),-5.08% (inactive),-2.03,,
COC(=O)c1ccc(NC(=O)CCc2nnc3ccc(N4CCC5(CC4)OCCO5)nn23)cc1,,-17.4,,inactive
CCCCNC(=O)[C@]1(C)CCC[C@@]2(C)C3CC[C@@]4(C)C[C@]3(CCC21)CC4=O (stereo partly specified),,-24.2,0.651 µM (active),
CC1(C)CC(C(CC(=O)Nc2nccs2)c2ccccc2)CCO1 (stereo unspecified),-0.125% (inactive),-3.73,,
CN1C(=O)/C(=C/c2ccc(O)c([N+](=O)[O-])c2)N(C)C1=S,3.49% (inactive),0.447,,
O=C1Nc2ccc(S(=O)(=O)N3CCCC3C(=O)O)c3cccc1c23 (stereo unspecified),-0.439% (inactive),2.18,,
O=C(NNC(=O)[C@H]1CC=CC[C@H]1C(=O)O)c1ccc(Cl)cc1Cl,2.16% (inactive),10.3,,
CCOc1ccc(CNC(=O)C2Cc3cc(S(=O)(=O)N4CCCCC4)ccc3N2C(C)=O)cc1 (stereo unspecified),-7.83% (inactive),8.5,,
C#CCOCCOCCOCCNc1nc(N2CCN(C(=O)[C@H](CCC(=O)O)n3cc(C(N)[C@H](C)CC)nn3)CC2)nc(N2CCN(C(=O)[C@H](CCC(=O)O)n3cc(C(N)[C@H](C)CC)nn3)CC2)n1 (stereo partly specified),-5.28% (inactive),-3.88,,
Cc1ccc(C(=O)CSc2nnc(-c3ccccc3)n2-c2ccccc2)o1,12.7% (inactive),6.85,,
CC(=O)NC12CC3CC(C1)CC(C(=O)OCC(=O)NC(=O)c1cccn1C)(C3)C2,-20.7% (inactive),-12.7,,
COCCSc1nnc(NC(=O)COC)s1,,-16.2,25.9 µM (active),
COc1ccc(OCC(=O)Nc2ccc(S(=O)(=O)N3CCN(C)CC3)cc2)cc1,-10.7% (inactive),-8.24,,
O=C(Nc1cccc2ncccc12)c1ccc(-c2ccc(Br)cc2)o1,-6.65% (inactive),-12.1,,
NC(=O)C1CCN(CC(O)CSc2ccccc2)CC1 (stereo unspecified),22.1% (inactive),,,
O=C(CNc1ccc(Br)cc1)c1ccccc1,1.32% (inactive),-10.1,,
O=C(NCc1cccc(Cl)c1)c1cccc(C(F)(F)F)c1,11.6% (inactive),-1.35,,

Compound,"lipid storage change, negative = inhibition",cell number change [%],Potency,outcome
CC1CN(C(=O)COC(=O)c2cc(Cl)ccc2Cl)CC(C)O1 (stereo unspecified),,-5.44,,inactive
COc1ccc2nc(SCc3ccccc3C)nc(C)c2c1,-4.04% (inactive),-12.5,,
Cc1nn(C)c(=S)n1-c1ccc(Cl)cc1,-1.67% (inactive),4.59,,
O=C(NCc1ccncc1)c1ccc(Cl)c(S(=O)(=O)N2CCOCC2)c1,9.55% (inactive),18.6,,
COc1ccc(NS(=O)(=O)c2ccc(NC(C)=O)cc2)c(OC)c1,5.93% (inactive),0.633,,
COC(=O)C1(CCSC)NC(c2ccc(O)cc2)C2C(=O)N(c3ccc4c(c3)OCCO4)C(=O)C21 (stereo unspecified),9.79% (inactive),9.07,,
CC(C)C(NC(=O)COc1ccccc1)C(=O)O (stereo unspecified),,-18.5,32.6 µM (active),
CCCn1cc(S(=O)(=O)c2ccc(OC)cc2)c(=O)c2cc(OCC)ccc21,-20.7% (inactive),,,
Cc1c(C(=O)O)sc2nc(CSc3ncc(C(F)(F)F)cc3Cl)[nH]c(=O)c12,,6.43,,inactive
COC(=O)[C@@H](Cc1ccc(O)cc1)NC(=O)[C@H]1CCC(=O)N1C(=O)OCc1ccccc1,,-3.5,,inactive
CCOC(=O)C1CCN(CC(O)COCc2ccc(Cl)cc2)CC1 (stereo unspecified),,16.5,18.4 µM (active),
CC(=O)N1C(=O)CC(C)N(C(C)=O)c2ccc([N+](=O)[O-])cc21 (stereo unspecified),2.55% (inactive),1.88,,
CCOC(=O)C1(C)NC(c2cccc(C)c2)C2C(=O)N(c3ccccc3)C(=O)C21 (stereo unspecified),7.92% (inactive),1.72,,
COC(=O)c1cn(NC(=O)/C=C/c2ccc(OC)c(OC)c2)c(=O)c2ccccc12,-1.77% (inactive),-14.9,,
CN1CCN(C(=O)/C=C/c2ccc([N+](=O)[O-])cc2)CC1,-0.257% (inactive),-5.05,,
COc1ccccc1CN1CC(C(=O)NC2CCOCC2)CCC1=O (stereo unspecified),-8.12% (inactive),0.697,,
CCOC(=O)c1c(NC(=S)N2CCOCC2)sc2c1CCN(C(=O)OCC)C2,-15.8% (inactive),-10.4,,
O=c1[nH]c2ccccc2nc1/C=C(\O)C(F)F,9.85% (inactive),13.5,,

# — PubChem BioAssay AID2685 (National Center for Advancing Translational Sciences (NCATS), 2010)
